Each structure is given as a SMILES string. Among all 1,600 compounds or so, about 65 (4%) were called active. Only a sample is shown. Values without a mark were called inactive. No stated cut-off is given here; in the data, active means inhibition above about 37%; inactive means the rest.

This assay is described as follows: DNA intercalator displacement agents – biochemical, FID fluorescence, triplicate, artefact control for HCV NS3 helicase inhibitor project (AID 1945).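 Further: 0% = vehicle and 100% = reference compound; higher means more displacement of ethidium bromide from the DNA hairpin.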 The settings on record: DNA fluorescent intercalator displacement, at 7.9 µM, hits give high values.
With `O=C1NN(c2ccccc2)C(=O)/C1=C/c1ccc(-c2cccc(C(=O)O)c2)o1`, the inhibition is -0.74%.

With `CCN(CC)CCOc1ccc2c(c1)C(=NNC(=O)c1ccccn1)c1cc(OCCN(CC)CC)ccc1-2`, the inhibition was 94.3% (active). As for `c1ccc(CSc2nnc(-c3ccco3)c(-c3ccco3)n2)cc1`, the inhibition was 32.8%. With `O=C(c1cccc(-n2cccc2)c1)N1CCN(S(=O)(=O)c2ccc(F)cc2)CC1`, the inhibition is -4.45%.

Regarding `Cc1cc(N2C(=O)C(O)=C(C(=O)c3ccc(C)o3)C2c2ccc(OCc3ccccc3)cc2)no1` (stereo not given), the inhibition was -15.8%. As to `CCSc1nsc(NC(=O)Nc2cccc(C(C)=O)c2)n1`, the inhibition is 8.36%. Turning to `CCOC(=O)c1c(-c2ccccc2)oc2cc(Br)c(O)c(C=O)c12`, the inhibition was 85% (active).

`COc1ccc(/C=C(\NC(=O)c2ccc(OCC(C)C)cc2)C(=O)OCc2ccco2)cc1`: the inhibition is -43.9%. Next, `Nc1ccc2nc3c(=O)[nH]c(=S)[nH]c3nc2c1`: -8.12%; `Cc1ccc(C2=N/C(=C\c3ccc(OS(=O)(=O)c4ccc(C)cc4)cc3)C(=O)O2)cc1`: -12.6%. Turning to `CC(C)c1ccc(Nc2nnc(SCC(=O)c3nnc(-c4ccccc4)o3)s2)cc1`, the inhibition was 8.51%. In the case of `COc1cc(C2CC(=O)N3CN(Cc4ccccc4)CSC3=C2C#N)ccc1OCc1ccccc1` (stereo not given), the inhibition is -15.9%. With `COc1cccc(CNC(=O)c2nnn(CC(=O)Nc3cc(Cl)ccc3C)c2N)c1` the figure was 9.61%.

For `CS/C(=C\C(=O)c1ccco1)Nc1ccccc1Cl`, the inhibition is -4.94%. With `COc1ccc(/C=C2\SC(=S)N(CCC(=O)Nc3cccc(C(=O)O)c3)C2=O)cc1OC`, the inhibition was 15.4%. Next, `O=C(CCl)NNc1cccc(Cl)n1`: 11.2%.

Turning to `CC(=O)Oc1cccc(N2C(=O)CC(Nc3ccc(N4CCOCC4)cc3)C2=O)c1` (stereo not given), the inhibition was -9.25%. With `Cc1nn2c(c1-c1ccccc1)N=C(c1ccco1)CC2c1ccccc1` (stereo not given), the inhibition is -5.96%.

Consider `Cc1ccc(S(=O)(=O)N/N=C\c2cc3c(cc2[N+](=O)[O-])OCO3)cc1`, for which the inhibition was 14.6%. Next, `CCOC(=O)C1=C(O)/C(=C/c2cc(C)n(-c3ccccc3)c2C)N=C1C`: -10.6%; `O=C(N/N=C/c1ccc([N+](=O)[O-])o1)c1cn(-c2ccccc2)nc1-c1ccc(F)cc1`: 10.7%. `CCOC(=O)c1ccccc1N1C(=O)C2Sc3[nH]c(=O)sc3C(/C=C/c3ccccc3)C2C1=O` (stereo not given): the inhibition is -46.6%. With `O=C1C=CC(=O)N1c1ccc(N2CCCCC2)cc1` the figure was 17%.

As to `COc1ccc(NC(=O)CSc2ccc(-c3ccco3)nn2)c(OC)c1`, the inhibition is 0.58%.

In the case of `COc1cc(/C=C2/C(=O)NN(c3cccc(Cl)c3)C2=O)cc(Br)c1O`, the inhibition is 8.6%.

Take `Cc1ccc(-c2nn(-c3ccccc3)cc2/C=C2\SC(=S)N(CCCCCC(=O)O)C2=O)o1`: the inhibition was 9.08%. `Cc1occc1C(=O)N/N=C/c1ccc(-c2cccc([N+](=O)[O-])c2)o1`: the inhibition is 1.25%. With `O=C(N/N=C/c1ccco1)c1csc2c1CCCC2` the figure was -7.05%; with `CC(=O)C1=C(O)C(=O)N(c2ccc(Br)cc2)C1c1ccc([N+](=O)[O-])cc1` (stereo not given), -11.1%. Next, `Clc1ccccc1CSc1nnc(-c2ccco2)c(-c2ccco2)n1`: 72.2% (active). For `O=c1nc2s/c(=C\c3ccco3)c(=O)n2nc1Cc1ccccc1`, the inhibition was 7.7%. With `O=[N+]([O-])c1cc(Cl)cc(/C=N/NC(=S)Nc2cc(S(=O)(=O)N3CCOCC3)ccc2Cl)c1O`, the inhibition was -2.03%. With `Cc1cc(C)c2nc(-c3ccco3)cc(C(=O)O)c2c1`, the inhibition is -5.42%.

As for `Cc1[nH]n(C(N)=S)c(=O)c1N=Nc1ccc(Cl)cc1Cl`, the inhibition was -8.84%.

For `CC1=NN(c2ccc(Cl)c(C(=O)O)c2)C(=O)/C1=C/c1ccc(-c2ccccc2[N+](=O)[O-])o1`, the inhibition was 15.8%. With `Cc1ccc(S(=O)(=O)NCCC(c2ccccc2)c2ccccc2)cc1C(=O)O` the figure was -24.5%; with `Cc1ccc(C2Nc3cccc4cccc(c34)N2)cc1`, 17.1%; with `CNS(=O)(=O)c1cccc(C(=O)NC2CCCc3ccccc32)c1` (stereo not given), -7.17%. Regarding `Cc1ccccc1Nc1nnc(SCC(=O)c2cc3ccccc3o2)s1`, the inhibition is -3.69%. With `O=c1[nH]c(/C=C\c2cccc(C(F)(F)F)c2)nc(O)c1[N+](=O)[O-]` the figure was -2.48%; with `COc1ccc(/C=C/C(=O)c2cc(Br)ccc(=O)c2O)cc1`, 16.2%; with `Cc1ccc(C(=O)O)cc1-c1ccc(/C=C2\SC(=O)N(CC(=O)Nc3ccc4c(c3)OCO4)C2=O)o1`, 1%. Next, `COc1cccc(C(=O)CC(=O)C(=O)Nc2ccc([N+](=O)[O-])cc2C)c1`: 2.14%; `CCOC(=O)c1nnn(-c2nc(OC)nc(N(C)C)n2)c1-c1ccccc1`: -39.7%. With `Fc1ccc(-c2ccc(-c3nn4c(-c5ccco5)nnc4s3)o2)cc1` the figure was -13.2%.

Regarding `Cc1ccc(C(CC(=O)O)Nc2nc(N3CCCCC3)nc(N3CCCCC3)n2)cc1` (stereo not given), the inhibition is -62.5%.

Regarding `COC(=O)COc1ccc2c(c1C)O/C(=C\c1ccco1)C2=O`, the inhibition was -11.8%. Turning to `COc1ccc(C)cc1-n1nnnc1SCC(=O)c1cc(C)n(Cc2ccco2)c1C`, the inhibition was -39%. Next, `Cc1cc(O)c(C(=O)/C=C/c2c(F)c(F)c(F)c(F)c2F)c(=O)o1`: 3.73%; `COc1ccc(OCC(=O)Nc2nnc(-c3ccco3)s2)cc1`: -1.45%; `COc1ccccc1N1CCN(C(=O)CCS(=O)(=O)c2ccc3c(c2)NC(=O)C(C)S3)CC1` (stereo not given): -36.4%. With `CCOc1ccc(C2C3=C(CCCC3=O)N(CC(=O)O)C3=C2C(=O)CCC3)cc1` the figure was 7.44%; with `Cc1cccc(NC(=O)c2sc3nc4c(c(-c5ccco5)c3c2N)CCC4)c1`, -11.3%; with `CCOc1ccc(C(C(=O)NCCOC)N(CCOC)C(=O)CCC(=O)Nc2ccccn2)cc1` (stereo not given), -24.9%. Next, `N#C/C=C(/c1ccc(F)cc1)N1CCOCC1`: 14%.

For the origin of these results see PubChem BioAssay AID1945 (The Scripps Research Institute Molecular Screening Center, 2009).
